Measured values published in the supplement of paper PMC6555819.

Assays:
Assay in all cases: PBM binding z-score (relative to random genomic background probes); higher = stronger binding; sequences stand for … in GC…GCGATTGACAGCGTAGAATGAAGG
[1] = test system: FXR:RXRa (NR concentration 270 nM, RXRa partner concentration 90 nM)
Summary of the method: (§1)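 Ligand-free nuclear receptor dimers were bound for 1 h to custom Agilent 4×180K protein-binding microarrays. Detection used antibodies against each partner (one per run). Binding z-scores rest on regression-normalized fluorescence, with random background probes as the reference.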

[2] = test system: LXRa:RXRa (NR concentration 270 nM, RXRa partner concentration 90 nM)
Summary of the method: as §1

[3] = test system: LXRa homodimer (NR concentration 270 nM)
Summary of the method: as §1

[4] = test system: LXRb:RXRa (NR concentration 270 nM, RXRa partner concentration 90 nM)
Summary of the method: as §1

[5] = test system: LXRb homodimer (NR concentration 270 nM)
Summary of the method: as §1

[6] = test system: PPARa:RXRa (NR concentration 270 nM, RXRa partner concentration 90 nM)
Summary of the method: as §1

[7] = test system: PPARg:RXRa (NR concentration 180 nM, RXRa partner concentration 90 nM)
Summary of the method: as §1

[8] = test system: PPARg:RXRa 270nM:90nM, anti-RXR (NR concentration 270 nM, RXRa partner concentration 90 nM)
Summary of the method: as §1

[9] = test system: PPARg:RXRa 30nM:10nM, anti-RXR (NR concentration 30 nM, RXRa partner concentration 10 nM)
Summary of the method: as §1

[10] = test system: PPARg:RXRa 90nM:30nM, anti-RXR (NR concentration 90 nM, RXRa partner concentration 30 nM)
Summary of the method: as §1

[11] = test system: PPARg:RXRa DBDmut IVT, anti-RXR (DBD mutation: RXRa K156A/R161A, NR concentration 270 nM, RXRa partner concentration 90 nM)
Summary of the method: as §1

[12] = test system: PPARg:RXRa IVT, anti-PPARg (NR concentration 270 nM, RXRa partner concentration 90 nM)
Summary of the method: as §1

[13] = test system: PPARg DBDmut:RXRa IVT, anti-PPARg (DBD mutation: PPARg1 K132A/R137A, NR concentration 270 nM, RXRa partner concentration 90 nM)
Summary of the method: as §1

[14] = test system: PPARg DBDmut IVT, anti-PPARg (DBD mutation: PPARg1 K132A/R137A, NR concentration 270 nM)
Summary of the method: as §1

[15] = test system: PPARg homodimer (NR concentration 180 nM)
Summary of the method: as §1

[16] = test system: PXR:RXRa (NR concentration 270 nM, RXRa partner concentration 90 nM)
Summary of the method: as §1

[17] = test system: PXR homodimer (NR concentration 270 nM)
Summary of the method: as §1

[18] = test system: RARa:RXR (NR concentration 270 nM, RXRa partner concentration 90 nM)
Summary of the method: as §1

[19] = test system: RARa homodimer (NR concentration 270 nM)
Summary of the method: as §1

[20] = test system: RARb:RXRa (NR concentration 270 nM, RXRa partner concentration 90 nM)
Summary of the method: as §1

Sequence	PBM binding z-score [1]	PBM binding z-score [2]	PBM binding z-score [3]	PBM binding z-score [4]	PBM binding z-score [5]	PBM binding z-score [6]	PBM binding z-score [7]	PBM binding z-score [8]	PBM binding z-score [9]	PBM binding z-score [10]	PBM binding z-score [11]	PBM binding z-score [12]	PBM binding z-score [13]	PBM binding z-score [14]	PBM binding z-score [15]	PBM binding z-score [16]	PBM binding z-score [17]	PBM binding z-score [18]	PBM binding z-score [19]	PBM binding z-score [20]
CGAACGAGGGCATGAGGTGATAGCAAATGCCGAT	0.82	0.474	-0.458	0.317	-0.998	2.05	2.27	2.23	0.483	1.49	3.25	3.37	0.644	-0.341	0.574	0.422	-0.352	1.16	0.0615	2.26
AATACAGGGTCATCATAGGCCAGAGTACGCACAG	6.85	6.83	2.28	4.77	1.57	5.63	6.31	5.66	2.51	4.41	2.62	3.98	1.5	0.916	1.8	4.42	1.01	4.65	1.25	4.25
AGAATGAGGTTATACGTACATCAGGGAAGAAAGT	2.3	2.05	0.00405	1.58	0.14	3.24	2.46	2.42	0.777	1.66	2.47	2.41	1.28	1.19	0.736	1.28	0.643	1.82	0.483	1.5
AGAATGAGGTTCTTAAGATCAGGGAATTGCGGTC	-0.335	-0.575	-0.571	-0.551	-0.54	-0.0387	0.197	-0.0485	-0.306	0.0331	0.324	0.283	0.378	-0.225	-0.0988	-0.118	-0.179	-0.0748	-0.832	0.0675
AATAGAGGGTCACTAGGCCAGAGTAGGTACGAAT	4.62	3.5	0.324	2.81	-0.0545	4.99	6.44	5.59	2.33	4.4	3.57	5.33	0.782	0.194	1.04	1.95	-0.034	2.89	0.102	3.69
TAGCCTAGGTCATGGGCCAGTACACCACGCGAAC	4.77	3.08	0.269	2.41	0.439	4.05	3.9	3.76	1.09	2.8	1.78	3.17	1.24	-0.494	1.72	1.62	-0.215	2.77	0.343	3.92
TGAATGAGGTTAAAGATTAGGGAACGTGGCGTCG	2.45	2.05	-0.0169	1.38	0.449	3.74	3.78	4.94	2.32	4.36	2	2.99	1.53	0.276	0.705	1.33	0.337	1.98	0.424	1.97
CGAACTAGGGCATTGACAGGACAGTGAATAGTAA	0.151	0.0251	0.031	-0.0451	-0.654	2.23	3.32	2.68	0.522	1.83	6.82	6.53	1.42	0.993	0.464	-0.229	-0.0482	-0.297	0.262	1.14
ATCGAAAGGTCGTGAGGTGCGTATACAGAAAGGC	5.17	3.73	-0.157	2.99	-0.0634	5.18	3.39	3.76	1.13	2.4	0.0193	1.75	0.734	0.404	1.37	2.98	0.197	3.01	0.318	3.85
GCTTACGGGTTAAAGGTTATAGCATGAATAGAAT	4.76	4.09	0.422	4.17	0.397	5.9	8.86	7.5	6.81	8.18	1.96	4	0.8	1.12	1.78	4.18	0.49	6.08	1.07	2.31
GCTAGTTGGTCAGTAAAAGGTCACACGCCGGTCG	3.48	4.98	4.69	4.1	0.629	4.52	3.32	4.66	2.53	4.53	1.06	3.13	-0.186	0.255	3.94	5.06	0.982	6.11	1.93	4.53
TAGCCTATGTCATGCGGGCCAGTATAGTGTCGGC	-0.542	-0.522	-0.975	-0.937	-0.855	-0.683	0.11	-0.476	-0.612	-0.433	-0.318	0.0427	-0.339	-0.807	-1.01	-0.639	-1.13	-0.718	-1.4	0.113
CAAACTAGGTCAAGGCCAAAGTCGGTTTGTGCCA	3.98	2.52	0.111	1.71	-0.0886	4.91	8.07	6.77	4.34	6.26	8.27	8.75	3.6	3.41	3.12	1.8	-0.0922	2.28	-0.0524	4.25
CCTACTGGGCCACCAAAGGTCATTGATTCAGTGA	3.72	5.73	6.47	4.95	0.575	4.69	5	5.44	2.81	4.94	5.36	5.74	1.31	0.0425	4.38	5.69	2.75	6.23	2.56	4
